# Shown are actives, neighbours in structure and some others; about 1.1% of the full set was active somewhere.
# Cdc25B inh: inhibitors of Cdc25B phosphatase catalytic domain, primary screen, biochemical, OMFP fluorescence; recombinant Cdc25B, OMFP fluorescence Ex485/Em525; 65,000 compounds, 0.1% hits; M-phase inducer phosphatase 2 (Homo sapiens), P30305; inhibition, %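 (compounds tested at 10 µM final in the well)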; in the data active = inhibition above about 50%
# DUSP1 inh: MKP-1 phosphatase inhibitors, primary screen, biochemical, in vitro; 65,000 compounds, 0.15% hits; inhibition, %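 (compounds tested at a single concentration somewhere between 10 and 100 µM)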; recombinant MKP-1, OMFP hydrolysis fluorescence; Dual specificity protein phosphatase 1 (Homo sapiens), P28562; AID 374, 2006;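 active = inhibition above about 50%, limit read from the data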;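 note: 0% = DMSO max control wells and 100% = wells with enzyme stopped by NaOH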
# HePTP inh: inhibitors of human HePTP phosphatase, primary screen, biochemical, absorbance, leukemia target | Tyrosine-protein phosphatase non-receptor type 7 (Homo sapiens), P35236 | inhibition, % at 20 µM | AID 521, 2006 | 110,000 compounds, 0.64% hits | recombinant HePTP phosphatase activity, OD absorbance; in the data active = inhibition above about 50%;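 note: plate controls were vehicle for no effect and reference inhibitor for full effect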
# BAP1 inh: inhibitors of BAP1 deubiquitinase, primary screen, biochemical, Ub-AMC fluorescence, kinetic. AID 436, 2006. calls only at 20 µM. recombinant BAP1, Ub-AMC hydrolysis fluorescence kinetic; active compounds read low. 72,000 compounds, 0.48% hits. Ubiquitin carboxyl-terminal hydrolase BAP1 (Homo sapiens), Q92560;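 active = activity remaining at or below 50% of control, provided the compound also passes the data quality filters; inactive = the rest, including low values that fail the filters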;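 note: 100% = DMSO wells rate and 0% = substrate alone blank rate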
# Target sequence (Q92560 whole entry, looked up): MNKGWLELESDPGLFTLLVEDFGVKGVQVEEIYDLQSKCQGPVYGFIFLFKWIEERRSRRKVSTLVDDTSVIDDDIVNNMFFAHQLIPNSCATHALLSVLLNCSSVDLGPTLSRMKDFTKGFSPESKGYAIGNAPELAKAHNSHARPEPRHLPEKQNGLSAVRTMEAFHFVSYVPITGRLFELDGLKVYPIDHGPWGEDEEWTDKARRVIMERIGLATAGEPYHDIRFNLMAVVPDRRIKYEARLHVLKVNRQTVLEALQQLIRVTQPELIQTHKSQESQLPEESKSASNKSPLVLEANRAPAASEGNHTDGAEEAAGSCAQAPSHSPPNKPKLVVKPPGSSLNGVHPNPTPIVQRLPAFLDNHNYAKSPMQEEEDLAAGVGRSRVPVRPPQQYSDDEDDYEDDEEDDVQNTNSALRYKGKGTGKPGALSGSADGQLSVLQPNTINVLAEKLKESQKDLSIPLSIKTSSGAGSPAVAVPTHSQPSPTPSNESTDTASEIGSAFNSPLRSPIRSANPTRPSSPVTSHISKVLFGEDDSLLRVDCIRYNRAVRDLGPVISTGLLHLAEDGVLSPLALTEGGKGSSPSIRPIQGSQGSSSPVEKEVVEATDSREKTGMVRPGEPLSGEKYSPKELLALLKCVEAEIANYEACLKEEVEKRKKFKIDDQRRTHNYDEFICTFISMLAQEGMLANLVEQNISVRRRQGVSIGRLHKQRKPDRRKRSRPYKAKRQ
# Hsp90 block: tumor Hsp90 inhibitors, primary screen, cell lysate, fluorescence polarization, NCI-N417 lysate; Cy3B-geldanamycin FP displacement; inhibition, % at 30 µM; 64,000 compounds, 0.35% hits; AID 429, 2006;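 active = inhibition above 50%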;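 note: 0% = tracer plus lysate wells and 100% = tracer alone without lysate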
# Numbers without * were called inactive; i = inactive; / = not tested or not shown; + = active, no number; ! = not confirmed by another sample.
SMILES,Cdc25B inh,DUSP1 inh,HePTP inh,BAP1 inh,Hsp90 block
O=C(CC1Nc2ccccc2NC1=O)Nc1ccc(F)cc1 (stereo unspecified),/,/,11,/,/
O=C(O)c1cccc(-c2ccc(C=C3C(=O)c4ccccc4C3=O)o2)c1,/,/,98*,/,/
O=[N+]([O-])c1cccc(CN2CCN(S(=O)(=O)c3ccccc3)CC2)c1,/,/,-7,/,/
CC1=NNC(=O)C1CCC(=O)N/N=C/c1c(O)ccc2ccccc12 (stereo unspecified),/,/,2,/,/
Cc1ccc(N=C2NC(=O)/C(=C/c3cccc(O)c3)S2)cc1Cl,/,/,60*,/,/
O=C(O)CN1C(=O)/C(=C\c2cccc3ccccc23)SC1=S,/,/,-9,/,/
COc1ccc(CC(=O)N2CCN(c3ccc(F)cc3)CC2)cc1OC,/,/,-1,/,/
O=C1C2C3c4ccccc4C(c4ccccc43)C2C(=O)N1C12CC3CC(CC(C3)C1)C2 (stereo unspecified),/,/,9,/,/
CCOc1ccc(NC(=O)N(C2CCCCC2)C2CCN(C(C)=O)CC2)cc1,64*,2,2,i,-4
O=C(CCN1C(=O)/C(=C\c2cccs2)SC1=S)Nc1cccc(C(=O)O)c1,/,/,93*,/,/
O=C(O)c1ccc(/C=N/c2ncn[nH]2)cc1,/,/,100*,/,/
COc1ccccc1N1C(=O)c2cccc(N)c2C1=O,/,/,/,i,/
CC1(C)C(=O)N(Cc2ccccc2)c2ccccc2N1C(=O)c1ccc([N+](=O)[O-])cc1,/,/,74*,/,/
CCc1cccc(NC(=O)c2cnccn2)c1,/,/,-10,/,/
O=S(=O)(Cc1ccc(Cl)cc1)Nc1ccc2c(c1)OCO2,-2,-3,7,i,56*
O=C(NCc1ccc(Cl)cc1Cl)C(=O)NC1CCCC1,/,/,61*,/,/
CCOc1cc(/C=N/NC(=O)c2cc(-c3ccc4ccccc4c3)n[nH]2)ccc1O,/,/,-15,/,/
O=C(NC(=S)Nc1ccc(Cl)c(Cl)c1)c1ccc(Cl)cc1,/,/,3,/,/
CCCCOC(=O)c1cccc(NC(=O)c2ccc(OC)cc2)c1,/,/,104*,/,/
Cc1ccc(-c2nc3ccccc3[nH]2)cc1NC(=O)c1ccco1,4,4,10,i,-3
O=C(Nc1nccs1)c1ccc(Oc2ccc(C(=O)Nc3nccs3)cc2)cc1,/,/,-2,/,/
O=C(NCCN1CCOCC1)c1cc(-c2ccc(Br)cc2)nc2ccccc12,/,/,104*,/,/
O=C(Nc1ccc(I)cc1Cl)c1ccc([N+](=O)[O-])cc1,/,/,88*,/,/
COc1ccc(-c2nnc(SCC(=O)Nc3ccccc3OC)o2)cc1,-13,23,2,i,-5
COc1ccc(/C=C2\SC(=O)N(CCC(=O)N3CCOCC3)C2=O)cc1OC,/,/,104*,/,/
SMILES,Cdc25B inh,DUSP1 inh,HePTP inh,BAP1 inh,Hsp90 block
CC1=NN(c2cccc(C(=O)O)c2)C(=O)/C1=C\c1ccc(-c2ccc([N+](=O)[O-])cc2)o1,/,/,6,/,/
COc1ccc(/C=C2\SC(=O)N(CCC(=O)N3CCCCC3)C2=O)cc1OC,/,/,8,/,/
COc1cc(OC)cc(C(=O)Nc2cccc(-c3nc4cc(C)cc(C)c4o3)c2C)c1,/,/,5,/,/
COC(=O)C(=C/C(Cl)=C/N(C)C)C(=O)OC,/,/,0,/,/
CCOC(=O)C1=C(C)NC(C)=C(C(=O)OC)C1c1cc(Cl)cc(Cl)c1OC (stereo unspecified),/,/,-26,/,/
COCCn1nnnc1C(C(C)C)N(Cc1ccccc1)Cc1cc2cc(OC)ccc2[nH]c1=O (stereo unspecified),2,41,9,i,-1
O=C(CSc1cccc2cccnc12)Nc1nc(-c2ccccc2)cs1,/,/,3,/,/
CN(C)CCN1C(=O)C(=O)/C(=C(/O)c2ccccc2)C1c1cccc([N+](=O)[O-])c1 (stereo unspecified),/,/,-2,/,/
O=C(O)C1C2CCC(O2)C1C(=O)NCc1ccc(F)cc1 (stereo unspecified),/,/,103*,/,/
CC(C)COCC(CN(Cc1ccccc1)c1ccccc1)N1CCCC1 (stereo unspecified),/,/,/,i,64*
O=C(O)c1cc(-c2cccc(Cl)c2)nc2ccccc12,/,/,104*,/,/
CCOC(=O)c1cnc(SCC(=O)Nc2cc(OC)cc(OC)c2)nc1N,3,-6,8,i,2
O=C(NC(NC(=O)c1ccco1)c1ccc(Br)cc1)c1ccco1,/,/,104*,/,/
O=C(Nc1ccc(Cl)cc1)c1cc(-c2cccs2)nc2ccccc12,/,/,-5,/,/
CCc1ccc(/C=C2/C(=O)NC(=O)N(c3cccc(C)c3)C2=O)cc1,/,/,9,/,/
COc1ccccc1-c1nnc2n1N=C(c1ccc(O)c(O)c1)CS2,-8,-1,10,i,65*
COc1ccccc1/C=N/Nc1nc(N2CCOCC2)nc(N2CCOCC2)n1,/,/,-8,/,/
CC1CCN(S(=O)(=O)c2ccc3c(c2)c(=O)c(C(=O)NC2CCCC2)cn3C)CC1,-1,50*,8,i,2
CCOC(=O)c1ccc(NC(=O)CCc2c[nH]c3ccccc23)cc1,/,/,/,i,/
CC(C)c1ccc(N2C(=O)NC(=O)/C(=C/c3ccc(Br)o3)C2=O)cc1,/,/,102*,/,/
COc1ccc(Cn2nnnc2C(c2cc3cccc(C)c3[nH]c2=O)N2CCOCC2)cc1 (stereo unspecified),52*,7,7,i,-1
CC(=O)C1=C(C)NC(SCC(=O)c2ccc(F)cc2)=C(C#N)C1c1ccco1 (stereo unspecified),3,13,0,i,-7
CCOc1ccc(N(CC(N)=O)S(=O)(=O)c2ccc(SC)cc2)cc1,/,/,1,/,/
COc1ccc2c(c1)C1C=CCC1C(C(=O)O)N2 (stereo unspecified),/,/,102*,/,/
COc1ccc(CN2CC(C(=O)NCCCN3CCOCC3)CC2=O)cc1 (stereo unspecified),65*,22,-6,i,0
SMILES,Cdc25B inh,DUSP1 inh,HePTP inh,BAP1 inh,Hsp90 block
COc1ccc(/C=C/C(=O)Nc2ccc3nn(-c4ccc(F)cc4)nc3c2)cc1,/,/,57*,/,/
O=[N+]([O-])c1cc(C(F)(F)F)ccc1NCCNC(=S)Nc1ccc(Cl)cc1,/,/,104*,/,/
COc1ccc(NC(=O)c2cnn(-c3ccccc3)c2NC(=O)c2ccc(C)cc2)cc1,/,/,2,/,/
O=C(N/N=C/c1cccs1)c1cc(-c2ccc3ccccc3c2)n[nH]1,/,/,99*,/,/
O=C(O)c1ccc(NC(=O)c2ccc3c(c2)C(=O)N(c2ccc([N+](=O)[O-])cc2)C3=O)cc1,/,/,59*,/,/
O=C(/C=C/c1ccco1)Nc1cccc([N+](=O)[O-])c1,/,/,62*,/,/
CC(C)NC[C@H](O)c1ccc(O)c(O)c1,/,/,/,i,32
O=c1oc2c3c4c(cc2s1)CCCN4CCC3,16,2,9,i,69*
